High-throughput results deposited in PubChem BioAssay by several laboratories.
In the library only some 2.9% were active in any assay of this set; here they are far more common.
Cardio protect = protects H9c2 cardiomyocytes from peroxide injury; H2O2 injury protection, ATPLite, 2 h; protection from H2O2 cell death, % at 20 µM; 360,000 tested, 0.63% active;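 active = compounds giving at least 50% protection of heart cells from peroxide-induced death in the single-dose screen, raw or plate-pattern-corrected value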;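 also: 0% = DMSO wells with peroxide and 100% = DMSO wells without peroxide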
Rtt109 Vps75 = inhibitors of Candida albicans Rtt109/Vps75 histone acetyltransferase. inhibition, % at 34.9 µM. 330,000 tested, 0.16% active. purified Rtt109/Vps75, ThioGlo CoA-SH fluorescence, 4 h. AID 540336. Q5AAJ8;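 active = inhibition of at least 50% in every replicate; inconclusive = best replicate reaches 50% inhibition but some replicates fall short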
Target sequence (Q5AAJ8 whole entry, looked up): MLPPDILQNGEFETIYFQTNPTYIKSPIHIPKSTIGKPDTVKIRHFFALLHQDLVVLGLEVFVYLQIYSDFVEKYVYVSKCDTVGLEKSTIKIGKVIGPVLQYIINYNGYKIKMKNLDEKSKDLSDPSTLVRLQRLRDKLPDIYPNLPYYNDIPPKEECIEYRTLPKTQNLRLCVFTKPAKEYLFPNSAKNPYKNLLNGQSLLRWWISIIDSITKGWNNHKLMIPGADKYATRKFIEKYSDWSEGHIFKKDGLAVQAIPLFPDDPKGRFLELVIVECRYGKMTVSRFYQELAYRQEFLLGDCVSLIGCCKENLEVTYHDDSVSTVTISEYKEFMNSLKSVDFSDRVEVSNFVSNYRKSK
sPLA2-III inh = Blocks human group III sPLA2 activity; QFRET BODIPY PC-A2 liposome hydrolysis, fluorescence; Q9NZ20; inhibition, % at 12.2 µM; 370,000 tested, 0.56% active; AID 743126;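 active = inhibition above mean plus 3 SD of compounds lying within the high and low control bounds, cut at about 19% in these data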;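 also: 0% = median of test compound wells and 100% = no enzyme DMSO wells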
Myeloid diff 2 = promotes myeloid progenitor differentiation; 360,000 tested, 1% active; calls only at 10 µM; ER-HoxA9 myeloid progenitors, lysozyme-GFP differentiation, flow cytometry;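 active = normalized GFP-positive differentiation at or above the plate's own cutoff, the solvent-only control mean plus 3 SD; inconclusive = no clear call, values can overlap the other calls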;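 also: cells exposed to compound for four days before flow analysis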
DAGLB inhibitor = blocks human DAGLB lipase activity. Q8NCG7. HEK293T DAGLB membrane lysate, EnzChek fluorogenic substrate. inhibition, % at 5.17 µM. 340,000 tested, 0.059% active. AID 504411; in the data active = inhibition above about 34%;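 also: 0% = enzyme with vehicle and 100% = wells lacking enzyme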
ABHD5 PLIN5 PPI = inhibitors of human ABHD5-perilipin-5 interaction; Q00G26+Q8WTS1; Split G. princeps luciferase complementation, luminescence, 4 h; inhibition, % at 4 µM; 360,000 tested, 0.78% active;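 active = inhibition above the mean inhibition across every tested compound plus 3 SD, cut at about 22% in these data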;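 also: 0% = DMSO only wells and the 100% control is not disclosed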
* marks the source's active call; other numbers are inactive results; i = inactive; ? = inconclusive; / = no result given; + = active, no number.

SMILES	Cardio protect	Rtt109 Vps75	sPLA2-III inh	Myeloid diff 2	DAGLB inhibitor	ABHD5 PLIN5 PPI
CCC(=O)OCCNc1cc(Sc2nccn2C)c2nonc2c1[N+](=O)[O-]	-20	28	0	/	-2	7
COCCOCC(=O)Nc1ccc(S(=O)(=O)Nc2cc(C)nc(C)n2)cc1	2	2	-1	+	2	-7
Cc1ccc2c(C)nc(Nc3nc(CSc4nc5ccccc5[nH]4)cc(=O)[nH]3)nc2c1	69*	-1	-13	?	-1	4
CC(OC(=O)Cc1n[nH]c(=O)c2ccccc12)C(=O)Nc1ccc(F)cc1 (centres undefined)	59*	-4	-11	i	-1	0
O=C1c2cccnc2C(Nc2cccc(F)c2)N1Cc1ccco1 (centres undefined)	0	2	2	i	1	2
CCN1CCc2c(OCC(=O)Nc3ccccc3)cccc2C1=O	4	-2	4	i	0	1
CCC(C(=O)Nc1ncn[nH]1)(C(F)(F)F)C(F)(F)F	-3	7	0	+	-2	7
COc1ccc(CCNC(=O)CCC(=O)N2CCOc3ccc(Cl)cc32)cc1OC	0	12	6	i	2	-3
CN(Cc1cnn(C)c1)Cc1nc(Cc2ccccc2Cl)no1	1	13	-4	i	-3	-1
Cc1ccc(S(=O)(=O)NCc2ccncc2)cc1C	-23	-5	0	i	3	-4
CC(C)CN(C)C(=O)CCc1nnc(Cc2ccc(-c3ccccc3)cc2)o1	-5	1	-13	i	-1	6
Nc1nc(N)c2nc(-c3ccccc3)c(N)nc2n1	-3	-3	2	+	3	2
COc1ccc(CCNC(=O)COC(=O)c2cc(OC)c(OC)cc2OC)cc1	-5	-2	3	i	0	-1
CCCSc1nnc(CNS(=O)(=O)c2ccc(C)cc2)n1C	-1	2	0	i	-2	22*
Cc1cc2oc(=O)cc(CSc3nnc(C)n3N)c2cc1C(C)C	4	5	/	+	-1	-9
O=c1[nH]c(=O)n(Cc2ccc(Oc3ccccc3)cc2)cc1Br	23	4	-15	i	1	-3
Cc1cccc(OCCCC(=O)NNC(=O)c2ccccn2)c1	50*	-2	-7	i	7	2
O=[N+]([O-])c1ccc(Oc2cccc3cccnc23)c([N+](=O)[O-])c1	5	9	10	+	0	10
N#C/C(=C\c1cn(-c2ccccc2)nc1-c1cccnc1)c1nnc2n1CCCCC2	51*	0	-5	i	0	-6
CCOC(=O)c1c(C)[nH]c(C(=O)COc2ccc3ccc(=O)oc3c2)c1C	52*	-4	-6	i	0	8
O=C(NCc1ccco1)C(c1ccccc1)N(C(=O)Cc1cccs1)c1ccccc1F (centres undefined)	75*	4	-15	i	-1	-3
Cc1c(O)ccc2c(-c3ccccc3)cc(=O)oc12	84*	1	-5	i	-1	0
CC1=C(C(=O)N(C(C)C)C(C)C)CC(CC(=O)NC(c2ccccc2)c2ccccc2)C(=O)N1Cc1ccc(C(C)(C)C)cc1 (centres undefined)	-2	/	-14	+	/	2
CC1Cc2ccccc2N1C(=O)c1cc2c(=O)n3ccccc3nc2n1C (centres undefined)	66*	2	0	i	-2	1
O=C(CNC(=O)c1ccccc1Br)N/N=C/c1cc(Br)ccc1O	74*	/	-27	i	14	-2
SMILES	Cardio protect	Rtt109 Vps75	sPLA2-III inh	Myeloid diff 2	DAGLB inhibitor	ABHD5 PLIN5 PPI
CCN(CC)CCOCCOC(=O)C(CC)(CC)c1ccccc1	2	/	-3	i	/	23*
CC(=O)Nc1cccc(-c2cc(NC=O)c3ncc(-c4cccc(C(C)=O)c4)n3c2)c1	71*	/	-9	i	/	2
Cc1ccccc1-n1c(=O)/c(=C\c2ccco2)s/c1=C(/C#N)C(=O)Nc1ccccc1	71*	7	-2	i	4	-2
CC(C)(C)n1nnnc1CN(Cc1cccnc1)Cc1ccccc1Cl	-5	-3	-5	+	2	3
O=[N+]([O-])c1cccc2cn[nH]c12	20	-5	13	+	3	-1
CCOC(=O)c1csc(NC(=O)CSc2nnnn2-c2ccc(OC)cc2)n1	-8	0	3	i	4	13
c1ccc(-c2csc(NC3CCCCC3)n2)cc1	-14	/	14	/	-3	4
NC(c1ccccc1)c1csc(NC(=O)Nc2cccc(Cl)c2)n1 (centres undefined)	-7	/	11	i	/	3
CCOC(=O)C1CCN(C(=O)Nc2ccc3nc(-c4ccco4)c(-c4ccco4)nc3c2)CC1	2	-129	/	i	5	31*
CCCn1c(NC(=O)c2ccc(F)cc2)nc2ccccc21	21	0	-2	i	-4	-1
CCc1cccc2cc3c(N)c(C(=O)Nc4ccc(S(=O)(=O)N5CCCC5)cc4)sc3nc12	5	0	-15	+	-10	-9
CC(C)C[C@H]1CNC(=O)C(=O)N1C[C@H](Cc1ccc(O)cc1)NC(=O)Cc1ccccc1	/	/	12	i	/	-4
O=C(NCC(=O)N1CCN(c2ccc(C(F)(F)F)cn2)CC1)c1ccc(Br)o1	-5	-5	-2	i	-4	-1
COc1cc(/C=N/NC(=S)Nc2cccc(Cl)c2C)ccc1OCC(=O)N1CC(C)OC(C)C1 (centres undefined)	55*	18	11	i	1	3
Cc1nc(CC(C)C)cc(C(=O)N2CCCC(CNS(=O)(=O)c3cccs3)C2)n1 (centres undefined)	1	60*	-10	i	1	-1
Cc1ccc(-n2c(O)c(/C=N/NC(=O)C3COc4ccccc4O3)c3ccccc3c2=O)cc1 (centres undefined)	39	13	13	i	12	-3
N#Cc1c(Cl)cccc1-n1ccnc1	5	1	-1	+	-4	18
Cc1c(CC(=O)O)c(=O)oc2c(C)c(OCc3c(F)cccc3Cl)ccc12	3	-5	14	i	5	-4
CC1CN(C(=S)NC(=O)c2ccccc2)CC(C)O1 (centres undefined)	-1	-2	-1	i	1	-10
N/C(=N\NS(=O)(=O)c1ccccc1)c1ccccn1	51*	3	-1	i	-3	-2
COc1cc(C(C(=O)NC2CCCC2)N(Cc2ccco2)C(=O)c2snc(C(N)=O)c2N)cc(OC)c1OC (centres undefined)	10	9	-6	i	-3	2
